Assay results: PubChem BioAssay (Tox21)
Results filed as inconclusive are left out. Values without a mark were called inactive. Activity calls are given as the source filed them. Calls follow the shape of the dose curve; as a rule, active = well fitted activation curve with a large enough effect in the repeat runs; inconclusive = weak or mixed curves, or effect the other way; inactive = no such curve, though single readings can be large or run the other way.

assay: qHTS assay to identify small molecule agonists of the estrogen related receptor signaling pathway with the pleiotropic PPARgamma coactivator (PGC) from Tox21 10K library (AID 1224842); settings: PGC/ERR reporter cell line, luciferase ONE-Glo, 18 h; series mostly up to 92.4 µM; activation: at the top concentration; also: nearly all actives have a fitted effect of over 15% in size
Description: National Center for Advancing Translational Sciences [NCATS] NIH Chemical Genomics Center [NCGC] U.S. Environmental Protection Agency [EPA] National Institutes of Environmental Health Sciences [NIEHS] National Toxicology Program [NTP] Assay overview: Estrogen related receptors (ERRs), the first orphan nuclear receptors discovered, play an important role in the control of cellular energy metabolism. ERRs are required for high-energy production in response to the environmental challenges. The pleiotropic PPARgamma coactivator (PGC) is a major partner of ERR and a key regulator in energy homeostasis. Together they have been implicated in the etiology of metabolic disorders such as Type 2 diabetes and metabolic syndrome. ERR-alpha was also identified as an adverse marker for breast cancer progression; ERR-alpha-positive tumors have a poor prognosis. To screen and to identify environmental compounds that perturb the PGC/ERR signaling pathways could provide valuable information for potential therapeutic or preventive measures in the treatment of metabolic disease. For identifying PGC/ERR agonists, PGC/ERR cell line (provided by NTP) has been used to screen Tox21 10K library.
Assay Protocol Summary: The PGC/ERR cells were dispensed at 2,000 cells/5 ul/well in 1536-well white plates using a Multidrop dispenser. After the assay plates were incubated at a 37 C/5% CO2 incubator for 6 hours, 23 nL of compounds dissolved in DMSO, positive and negative controls or DMSO only was transferred to the assay plate by a pin tool. The plates were incubated at 37 C for 18 hours. 4 ul/well of One-Glo reagent was added into the assay plates using a Flying Reagent Dispenser. After 30-minute incubation at room temperature, the luminescence intensity in the plates was measured using a ViewLux plate reader.
% is scaled to controls: 0 for no effect and ±100 for the full control effect; potency is read from the fitted curve at half-maximal effect.

| SMILES | activation | Potency |
| --- | --- | --- |
| CCCCNc1ccc(C(=O)OCCOCCOCCOCCOCCOCCOCCOCCOCCOC)cc1 | -2.33% [at 42.5 µM] |  |
| C=CCOc1ccccc1OCC(O)CNC(C)C (stereo not given) | 0.362% [at 42.5 µM] |  |
| CCC(C)(C)CC | -2.55% |  |
| CCCCCCc1ccc(-c2ccc(C#N)cc2)cc1 | 3.47% |  |
| Cc1ncc(CO)c(C=O)c1O | 1.04% [at 42.5 µM] |  |
| COC(C)(C)CCO | 2.33% |  |
| COC(C)OC | 0.914% |  |
| CC(=O)[O][Al][O]C(C)=O | 0.222% |  |
| C=C(C)C(=O)OCC | 2.14% |  |
| CN1CCC(=C2c3ccccc3Sc3ccccc32)CC1 | 1.7% [at 42.5 µM] |  |
| CC(C)CC(=O)C1C(=O)c2ccccc2C1=O | -23.3% |  |
| CN1CCC(N(Cc2cccs2)c2ccccc2)CC1 | 0.54% [at 42.5 µM] |  |
| C#Cc1cccc(Nc2ncnc3cc(OCCOC)c(OCCOC)cc23)c1 | -2.57% [at 42.5 µM] |  |
| CCCCC/C=C\C/C=C\CCCCCCCC(=O)NC(C)c1ccccc1 (stereo not given) | -13.8% [at 42.5 µM] |  |
| CCN(CC)c1ccc2c(-c3ccccc3C(=O)O)c3ccc(=[N+](CC)CC)cc-3oc2c1 | -23.7% |  |
| CCC(=O)O[C@]1(C(=O)CCl)[C@@H](C)C[C@H]2[C@@H]3CCC4=CC(=O)C=C[C@]4(C)[C@@]3(F)[C@@H](O)C[C@@]21C | -1.16% [at 42.5 µM] |  |
| COc1ccc(C(=O)c2ccc(OC)cc2O)c(O)c1 |  | 4.89 µM (active) |
| CCC(Cl)CCC(Cl)C(Cl)CC(Cl)C(Cl)C(Cl)CCl (stereo not given) | -2.87% |  |
| c1ccc(-c2ccccn2)nc1 | -15.2% |  |
| C[Si](C)(CCCN)O[Si](C)(C)CCCN | -1.24% |  |

| SMILES | activation | Potency |
| --- | --- | --- |
| O=C1CCCCCCCCCCCC(=O)OCCO1 | -2.98% |  |
| Cc1nn(C)c(Oc2ccccc2)c1/C=N/OCc1ccc(C(=O)OC(C)(C)C)cc1 | -12.8% |  |
| CN(C)CCCN1c2ccccc2Sc2ccccc21 | 10.4% [at 42.5 µM] |  |
| C1CCCNCCC1 | -3.04% |  |
| CCCn1cnc2c1c(=O)n(CCCCC(C)=O)c(=O)n2C | 0.899% [at 42.5 µM] |  |
| Nc1cccc(S(=O)(=O)c2cccc(N)c2)c1 | -2.27% |  |
| CCCCCCCCCCCCN1CCCCCC1=O | -6.76% |  |
| O=C(c1ccc(F)cc1)C1CCN(CCn2c(=S)[nH]c3ccccc3c2=O)CC1 | -22.3% [at 42.5 µM] |  |
| Brc1c2ccccc2c(Br)c2ccccc12 | 2.94% [at 8.39 µM] |  |
| CC(C)(O)c1ccc(CNC(=O)c2cccnc2Oc2ccc(F)cc2)cc1 | -20.1% |  |
| COc1cc2nc(N(C)CCCNC(=O)C3CCCO3)nc(N)c2cc1OC (stereo not given) | -15.6% [at 42.5 µM] |  |
| O=C1CCC(=O)O1 | 1.97% |  |
| Nc1ccc([N+](=O)[O-])c(C(F)(F)F)c1 | -3.47% [at 42.5 µM] |  |
| O=C(O)c1nc(Cl)c(Cl)c(Cl)c1Cl | -7.3% |  |
| C=CCOC(=O)CCC1CCCCC1 | -4.62% |  |
| O=S(c1cc(Cl)cc(Cl)c1O)c1cc(Cl)cc(Cl)c1O | -4.81% [at 42.5 µM] |  |
| CN1Cc2cc(C(=O)N3CCC(C4CCNCC4)CC3)ccc2NC(CC(=O)O)C1=O (stereo not given) | 0.654% [at 42.5 µM] |  |
| CCN(CC)CCNC(=O)c1cc(Br)c(N)cc1OC | -0.275% [at 42.5 µM] |  |
| Nc1ccccc1S(=O)(=O)c1ccccc1 | -7.7% |  |
| CC(C)OC(=O)C(C)N(C(=O)c1ccccc1)c1ccc(F)c(Cl)c1 (stereo not given) | -21.1% |  |
